The source of these data is PubChem BioAssay (NCATS).

Assay [1] has as its system Zika virus NS2B-NS3 protease. Description: Primary screen GU AMC qHTS for Zika virus inhibitors (AID 1347154). Also: nearly all actives have a fitted effect of over 70% in size. As to conditions: Zika NS2B-NS3 unlinked protease, AMC fluorogenic substrate; series mostly up to 54.1 µM. Summed up: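 Unlinked Zika NS2B hydrophilic domain–NS3 protease complex at 25 nM in 10 mM Tris-HCl pH 8.0, 0.01% Tween 20, with an AMC peptide substrate. Fluorescence change (340/450 nm) over 15 min at room temperature, normalized to controls, fitted to 4-parameter Hill.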

Assay [2] concerns Zika virus NS2B-NS3 protease (unlinked complex). Kind of assay: Primary screen GU Rhodamine qHTS for Zika virus inhibitors: Unlinked NS2B-NS3 protease assay (AID 1347159). Also: nearly all actives have a fitted effect of over 60% in size. Also: potency is read from the fitted curve at half-maximal effect. The following applies: Recombinant ZIKV NS2B-NS3 protease, Rhodamine110 substrate fluorescence; series mostly up to 107 µM. The gist of the method: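 In dose–response format, inhibition of unlinked protease (25 nM) was measured with 1.5 microM bis-peptide Rhodamine110 substrate. Aprotinin served as the intraplate control.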

The subject of assay [3] is Zika virus NS2B-NS3 protease (linked construct). Description: Primary screen NINDS Rhodamine qHTS for Zika virus inhibitors (AID 1347160). Also: nearly all actives have a fitted effect of over 55% in size. As to conditions: purified NS2B-NS3 protease, Rhodamine110 substrate fluorescence; series mostly up to 57.1 µM. Summed up:
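Each compound, titrated, sat 15 min with 25 nM linked protease before 1.5 microM Rhodamine110 substrate went in. Fluorescence gain over the next 15 min, in pH 8.0 Tris with Tween 20, gave Hill-fitted curves.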

A short description of assay [4]: Confirmatory screen GU Rhodamine qHTS for Zika virus inhibitors qHTS (AID 1347157). Also: potency is read from the fitted curve at half-maximal effect; nearly all actives have a fitted effect of over 70% in size. The following applies: purified enzyme assay, Rhodamine110 substrate fluorescence, 15 min; series mostly up to 114 µM. The gist of the method:
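Buffer 10 mM Tris-HCl pH 8.0, 0.01% Tween 20. Unlinked protease 25 nM; compound preincubation 15 min, RT, protected from light. Substrate Rhod110, 1.5 microM; ~15% conversion in 15 min.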

Assay [5] in a line: Confirmatory screen NINDS Rhodamine qHTS for Zika virus inhibitors (AID 1347161). Also: potency is read from the fitted curve at half-maximal effect; nearly all actives have a fitted effect of over 60% in size. The following applies: purified enzyme assay, Rhodamine110 substrate fluorescence, 15 min; series mostly up to 114 µM. Summed up: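 In 10 mM Tris-HCl pH 8.0 containing 0.01% Tween 20, linked NS2B-NS3 protease (25 nM final) is exposed to test compounds for 15 min. Cleavage of 1.5 microM Rhodamine110 substrate is tracked by fluorescence over 15 min.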

Molecules are shown by their SMILES. Records with an inconclusive call do not appear. Activity calls are given as the source filed them. Calls follow the shape of the dose curve; as a rule, active = well fitted curve in the direction sought with a large enough effect; inconclusive = small, poorly fitted or top-dose-only effect, or another doubt; inactive = no such curve, though single readings can be large; an effect the other way counts as inactive or inconclusive.

For `O=C(Nc1ccc(OC(F)(F)F)cc1)c1sccc1NCc1ccnc2ccccc12`, the Potency result in assay [1] and in assay [2] was “inactive” each time.

Turning to `COc1nccc(-c2c(-c3ccc(F)cc3)ncn2C2CCC(O)CC2)n1` (stereo unspecified), the Potency result in assay [1] and in assay [2] was “inactive” each time.

As for `CN1CCC(COc2cnc(-c3cccc(Cn4nc(-c5cccc(C#N)c5)ccc4=O)c3)nc2)CC1`, the Potency result in assay [1], in assay [2] and in assay [3] was “inactive” throughout.

On to `COc1nccc(-c2c(-c3ccc(F)cc3)ncn2C2CCNCC2)n1`, for which the Potency entry in assay [1] and in assay [2] was “inactive” in each case.

Regarding `Cn1c(=O)c(-c2c(Cl)cccc2Cl)cc2cnc(Nc3cccc(C(=O)O)c3)nc21`, the Potency result in assay [1] and in assay [3] was “inactive” each time. Moreover, the values for the Potency in assay [4], in assay [2] and in assay [5] were 11.1 µM (active), 7.94 µM (active) and 13.9 µM (active), respectively.

In the case of `O=C(Nc1cccc(C(F)(F)F)c1)Nc1cc(S(=O)(=O)NC2CC2)ccc1-c1ccsc1`, the Potency result in assay [1] is “inactive”. For the same compound, the Potency in assay [2] was 22.4 µM (active).

With `CC(C)(O)CC(=O)NCCn1ccc2ncnc(Nc3ccc(Oc4cccc(C(F)(F)F)c4)c(Cl)c3)c21`, the Potency result in assay [1], in assay [2] and in assay [3] was “inactive” throughout.

On to `CS(=O)(=O)c1ccc(C2=C(c3ccccc3)C(=O)OC2)cc1`, for which the Potency result in assay [1], in assay [2] and in assay [3] was “inactive” in each case.

Regarding `CN(C)c1nc(Cc2ccc(NC(=O)c3ccc(C(F)(F)F)cc3)cc2)nc(N(C)C)c1CC(=O)O`, the Potency result in assay [1], in assay [2] and in assay [3] was “inactive” each time.

Consider `Cc1nc2c([nH]1)CCN(C(=O)c1ccc(NC(=O)c3ccccc3-c3ccccc3)cc1)c1ccccc1-2`, for which the Potency result in assay [1], in assay [2] and in assay [3] was “inactive” throughout.

Turning to `Cc1ccccc1C(C(=O)NC1CCCCC1)N(C(=O)CNc1ccc(C#N)cc1)c1cccc(F)c1` (stereo unspecified), the Potency result in assay [1] and in assay [2] was “inactive” throughout.

In the case of `O=C(Nc1cccc(Cl)c1)Nc1ncc(CCNc2ncnc3ccsc23)s1`, the Potency result in assay [1] is “inactive”.
